The values that follow come from ChEMBL document CHEMBL2218924, “A broad activity screen in support of a chemogenomic map for kinase signalling research and drug discovery” (Biochem J, 2013).

For assay [1], the target named is Tyrosine-protein kinase Fer (Homo sapiens) (UniProt P16591). The following applies: at 10 µM.
The target of assay [2] is Tyrosine-protein kinase Fes/Fps (Homo sapiens) (UniProt P07332). Conditions: at 1 µM.
For assay [3] the target is unchanged. Conditions: at 10 µM.
Assay [4] deals with Vascular endothelial growth factor receptor 1 (Homo sapiens) (UniProt P17948). Conditions: at 1 µM.
Vascular endothelial growth factor receptor 1 (Homo sapiens), sequence (P17948 whole entry): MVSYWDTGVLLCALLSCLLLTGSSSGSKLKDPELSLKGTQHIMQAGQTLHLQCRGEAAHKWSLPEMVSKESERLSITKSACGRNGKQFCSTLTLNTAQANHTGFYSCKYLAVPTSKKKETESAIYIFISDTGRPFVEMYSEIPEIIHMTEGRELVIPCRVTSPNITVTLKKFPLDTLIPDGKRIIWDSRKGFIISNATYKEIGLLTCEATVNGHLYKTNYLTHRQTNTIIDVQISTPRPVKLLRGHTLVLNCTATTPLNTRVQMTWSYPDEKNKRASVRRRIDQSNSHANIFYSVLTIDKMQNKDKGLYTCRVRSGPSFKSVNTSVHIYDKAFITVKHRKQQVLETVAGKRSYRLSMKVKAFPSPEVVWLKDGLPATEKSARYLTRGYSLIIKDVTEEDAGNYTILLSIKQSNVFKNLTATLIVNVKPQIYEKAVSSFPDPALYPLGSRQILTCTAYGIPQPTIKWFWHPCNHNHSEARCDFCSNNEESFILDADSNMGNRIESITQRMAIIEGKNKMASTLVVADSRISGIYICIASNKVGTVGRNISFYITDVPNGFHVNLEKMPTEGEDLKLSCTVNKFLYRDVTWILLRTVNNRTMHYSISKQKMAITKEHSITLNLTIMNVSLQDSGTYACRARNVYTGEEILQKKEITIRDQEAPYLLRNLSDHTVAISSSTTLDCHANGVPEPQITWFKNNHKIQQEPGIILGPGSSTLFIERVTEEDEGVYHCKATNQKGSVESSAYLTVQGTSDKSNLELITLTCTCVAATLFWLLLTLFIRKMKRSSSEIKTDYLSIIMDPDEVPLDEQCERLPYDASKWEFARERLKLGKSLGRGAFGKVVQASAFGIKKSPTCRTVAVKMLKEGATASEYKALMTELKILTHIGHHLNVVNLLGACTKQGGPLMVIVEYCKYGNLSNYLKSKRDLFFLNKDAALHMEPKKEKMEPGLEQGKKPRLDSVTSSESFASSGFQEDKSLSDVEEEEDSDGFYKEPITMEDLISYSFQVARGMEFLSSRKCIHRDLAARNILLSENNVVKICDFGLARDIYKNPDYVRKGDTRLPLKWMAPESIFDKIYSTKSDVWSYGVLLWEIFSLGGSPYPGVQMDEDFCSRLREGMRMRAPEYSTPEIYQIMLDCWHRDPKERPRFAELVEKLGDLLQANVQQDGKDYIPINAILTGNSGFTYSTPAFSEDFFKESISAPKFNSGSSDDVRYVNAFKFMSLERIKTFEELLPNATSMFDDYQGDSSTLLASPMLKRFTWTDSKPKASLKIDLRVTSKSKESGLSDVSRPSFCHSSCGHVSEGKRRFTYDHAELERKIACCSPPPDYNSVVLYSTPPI
For assay [5] the target is unchanged. The following applies: at 10 µM.
The target of assay [6] is Receptor-type tyrosine-protein kinase FLT3 (Homo sapiens) (UniProt P36888). Conditions: at 1 µM.
Receptor-type tyrosine-protein kinase FLT3 (Homo sapiens), sequence (P36888 whole entry): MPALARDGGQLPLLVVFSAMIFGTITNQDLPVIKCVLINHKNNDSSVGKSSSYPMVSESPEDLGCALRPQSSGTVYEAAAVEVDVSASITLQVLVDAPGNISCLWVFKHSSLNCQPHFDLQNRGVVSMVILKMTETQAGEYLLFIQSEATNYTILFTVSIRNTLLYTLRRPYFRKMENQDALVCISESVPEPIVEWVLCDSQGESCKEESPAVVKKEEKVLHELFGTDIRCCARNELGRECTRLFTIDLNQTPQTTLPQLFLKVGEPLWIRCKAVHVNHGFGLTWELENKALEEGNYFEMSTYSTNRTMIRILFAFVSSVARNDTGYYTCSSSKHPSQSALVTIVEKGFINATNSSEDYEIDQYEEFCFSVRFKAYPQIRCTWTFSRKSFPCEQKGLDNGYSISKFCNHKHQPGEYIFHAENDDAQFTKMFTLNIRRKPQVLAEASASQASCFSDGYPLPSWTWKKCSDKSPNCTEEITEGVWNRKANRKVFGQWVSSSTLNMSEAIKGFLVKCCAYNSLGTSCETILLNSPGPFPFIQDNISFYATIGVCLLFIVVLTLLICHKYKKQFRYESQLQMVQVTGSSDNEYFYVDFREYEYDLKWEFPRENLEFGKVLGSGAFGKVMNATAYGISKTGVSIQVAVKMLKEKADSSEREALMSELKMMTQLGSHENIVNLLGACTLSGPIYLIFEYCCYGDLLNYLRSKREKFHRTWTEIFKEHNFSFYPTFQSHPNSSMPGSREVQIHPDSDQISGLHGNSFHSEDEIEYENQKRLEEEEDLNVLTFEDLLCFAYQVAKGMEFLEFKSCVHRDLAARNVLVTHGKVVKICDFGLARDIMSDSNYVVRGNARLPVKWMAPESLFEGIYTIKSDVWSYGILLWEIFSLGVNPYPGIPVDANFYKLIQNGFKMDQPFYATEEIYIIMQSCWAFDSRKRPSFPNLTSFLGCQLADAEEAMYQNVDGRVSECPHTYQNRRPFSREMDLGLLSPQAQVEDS
The target is the same in assay [7]. Conditions: at 10 µM.
In assay [8] the target is Vascular endothelial growth factor receptor 3 (Homo sapiens) (UniProt P35916). The following applies: at 1 µM.
Assay [9] shares this target. The following applies: at 10 µM.
The target in assay [10] is Macrophage colony-stimulating factor 1 receptor (Homo sapiens) (UniProt P07333). The following applies: at 1 µM.
Macrophage colony-stimulating factor 1 receptor (Homo sapiens), sequence (P07333 whole entry): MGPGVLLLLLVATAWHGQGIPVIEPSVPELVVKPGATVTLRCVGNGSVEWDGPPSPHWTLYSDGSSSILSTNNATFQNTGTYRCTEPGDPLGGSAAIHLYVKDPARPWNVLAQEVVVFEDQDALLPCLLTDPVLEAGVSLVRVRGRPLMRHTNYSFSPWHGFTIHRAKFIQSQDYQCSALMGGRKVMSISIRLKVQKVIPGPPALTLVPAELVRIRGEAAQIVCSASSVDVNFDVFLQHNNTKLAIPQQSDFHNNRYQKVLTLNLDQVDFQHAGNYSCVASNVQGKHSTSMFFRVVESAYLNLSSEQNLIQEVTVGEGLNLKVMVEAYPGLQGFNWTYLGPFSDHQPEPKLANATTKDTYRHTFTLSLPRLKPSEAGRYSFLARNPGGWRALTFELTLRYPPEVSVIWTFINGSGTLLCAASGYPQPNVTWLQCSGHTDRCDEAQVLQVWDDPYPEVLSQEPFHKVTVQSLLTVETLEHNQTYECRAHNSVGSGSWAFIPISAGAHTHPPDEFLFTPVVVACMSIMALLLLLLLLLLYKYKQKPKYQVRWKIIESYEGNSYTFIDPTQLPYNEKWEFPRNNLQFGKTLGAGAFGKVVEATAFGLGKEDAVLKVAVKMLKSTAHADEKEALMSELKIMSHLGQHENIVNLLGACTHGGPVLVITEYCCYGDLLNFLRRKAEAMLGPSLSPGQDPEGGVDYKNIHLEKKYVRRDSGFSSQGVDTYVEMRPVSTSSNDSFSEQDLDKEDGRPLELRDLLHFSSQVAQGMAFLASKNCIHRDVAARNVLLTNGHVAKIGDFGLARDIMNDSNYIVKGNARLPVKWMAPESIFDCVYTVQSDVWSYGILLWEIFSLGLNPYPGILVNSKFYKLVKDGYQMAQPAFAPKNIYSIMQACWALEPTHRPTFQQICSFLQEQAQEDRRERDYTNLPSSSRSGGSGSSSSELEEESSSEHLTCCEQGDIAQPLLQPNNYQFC
Assay [11] shares this target. Conditions: at 10 µM.
Assay [12] deals with T1, Mitogen-activated protein kinase kinase kinase kinase 2 (Homo sapiens) (UniProt Q12851).
T1 sequence (whole entry): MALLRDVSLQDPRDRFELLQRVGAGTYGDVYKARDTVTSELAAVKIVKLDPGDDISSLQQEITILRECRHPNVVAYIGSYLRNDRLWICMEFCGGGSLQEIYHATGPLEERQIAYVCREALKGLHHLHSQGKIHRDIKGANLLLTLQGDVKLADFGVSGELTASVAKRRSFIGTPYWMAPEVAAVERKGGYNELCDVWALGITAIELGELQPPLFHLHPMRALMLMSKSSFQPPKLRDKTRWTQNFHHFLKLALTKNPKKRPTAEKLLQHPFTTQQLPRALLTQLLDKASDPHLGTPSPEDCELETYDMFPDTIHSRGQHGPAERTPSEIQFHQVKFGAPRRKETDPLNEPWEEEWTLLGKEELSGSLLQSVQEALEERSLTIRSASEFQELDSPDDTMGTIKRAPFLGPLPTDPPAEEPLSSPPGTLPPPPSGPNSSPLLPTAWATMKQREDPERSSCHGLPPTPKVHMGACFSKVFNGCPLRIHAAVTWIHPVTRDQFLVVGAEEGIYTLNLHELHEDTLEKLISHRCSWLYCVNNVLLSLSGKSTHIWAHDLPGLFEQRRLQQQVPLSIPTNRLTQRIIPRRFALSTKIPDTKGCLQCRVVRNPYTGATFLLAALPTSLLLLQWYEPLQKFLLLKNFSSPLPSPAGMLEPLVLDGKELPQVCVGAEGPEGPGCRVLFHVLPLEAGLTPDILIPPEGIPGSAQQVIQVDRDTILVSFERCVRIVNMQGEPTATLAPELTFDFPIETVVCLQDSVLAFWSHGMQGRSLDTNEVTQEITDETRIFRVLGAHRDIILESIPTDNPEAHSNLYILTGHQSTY
Conditions: at 1 µM.

The target in assay [13] is T1, Mitogen-activated protein kinase kinase kinase kinase 2 (Homo sapiens). Conditions: at 10 µM.
For assay [14], the target named is G protein-coupled receptor kinase 6 (Homo sapiens) (UniProt P43250). The following applies: at 10 µM.
G protein-coupled receptor kinase 6 (Homo sapiens), sequence (P43250 whole entry, looked up): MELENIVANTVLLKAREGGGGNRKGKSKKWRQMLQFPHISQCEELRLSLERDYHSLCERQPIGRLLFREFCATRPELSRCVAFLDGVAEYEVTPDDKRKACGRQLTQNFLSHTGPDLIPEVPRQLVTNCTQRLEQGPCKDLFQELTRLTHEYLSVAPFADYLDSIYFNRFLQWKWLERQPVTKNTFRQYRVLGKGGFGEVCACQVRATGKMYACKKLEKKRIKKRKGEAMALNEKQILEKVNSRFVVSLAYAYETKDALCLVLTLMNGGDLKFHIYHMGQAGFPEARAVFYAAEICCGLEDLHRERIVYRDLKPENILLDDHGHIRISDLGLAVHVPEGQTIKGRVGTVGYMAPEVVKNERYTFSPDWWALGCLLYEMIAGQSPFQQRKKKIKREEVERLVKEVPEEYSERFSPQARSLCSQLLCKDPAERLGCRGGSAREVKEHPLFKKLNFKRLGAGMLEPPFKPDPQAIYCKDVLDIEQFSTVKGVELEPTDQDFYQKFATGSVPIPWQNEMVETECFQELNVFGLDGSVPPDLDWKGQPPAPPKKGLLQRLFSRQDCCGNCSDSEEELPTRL
Assay [15] addresses Tyrosine-protein kinase Fgr (Homo sapiens) (UniProt P09769). Conditions: at 1 µM.
Assay [16] shares this target. Conditions: at 10 µM.
Assay [17] deals with Tyrosine-protein kinase Fyn (Homo sapiens) (UniProt P06241). Conditions: at 1 µM.
Assay [18] has the same target. The following applies: at 10 µM.
For assay [19], the target named is G protein-coupled receptor kinase 5 (Homo sapiens) (UniProt P34947). Conditions: at 10 µM.
For assay [20], the target named is T2, Rhodopsin kinase GRK7 (Homo sapiens) (UniProt Q8WTQ7).
T2 sequence (whole entry): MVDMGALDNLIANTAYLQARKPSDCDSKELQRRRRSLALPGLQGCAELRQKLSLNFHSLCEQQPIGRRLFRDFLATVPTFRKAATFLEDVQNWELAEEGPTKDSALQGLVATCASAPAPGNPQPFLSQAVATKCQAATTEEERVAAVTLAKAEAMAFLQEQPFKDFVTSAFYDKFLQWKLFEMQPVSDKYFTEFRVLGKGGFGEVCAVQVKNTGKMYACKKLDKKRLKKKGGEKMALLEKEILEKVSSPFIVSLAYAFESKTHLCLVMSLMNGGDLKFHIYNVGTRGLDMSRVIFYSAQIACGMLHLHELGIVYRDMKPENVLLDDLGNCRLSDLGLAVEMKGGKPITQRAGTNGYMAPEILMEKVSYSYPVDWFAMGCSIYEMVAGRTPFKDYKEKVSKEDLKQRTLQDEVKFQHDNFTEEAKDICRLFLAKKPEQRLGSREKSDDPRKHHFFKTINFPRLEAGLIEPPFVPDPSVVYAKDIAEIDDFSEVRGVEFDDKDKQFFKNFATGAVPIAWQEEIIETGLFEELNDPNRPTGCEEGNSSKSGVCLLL
Conditions: at 1 µM.

Tyrosine-protein kinase Fer (Homo sapiens), sequence (P16591 whole entry, looked up): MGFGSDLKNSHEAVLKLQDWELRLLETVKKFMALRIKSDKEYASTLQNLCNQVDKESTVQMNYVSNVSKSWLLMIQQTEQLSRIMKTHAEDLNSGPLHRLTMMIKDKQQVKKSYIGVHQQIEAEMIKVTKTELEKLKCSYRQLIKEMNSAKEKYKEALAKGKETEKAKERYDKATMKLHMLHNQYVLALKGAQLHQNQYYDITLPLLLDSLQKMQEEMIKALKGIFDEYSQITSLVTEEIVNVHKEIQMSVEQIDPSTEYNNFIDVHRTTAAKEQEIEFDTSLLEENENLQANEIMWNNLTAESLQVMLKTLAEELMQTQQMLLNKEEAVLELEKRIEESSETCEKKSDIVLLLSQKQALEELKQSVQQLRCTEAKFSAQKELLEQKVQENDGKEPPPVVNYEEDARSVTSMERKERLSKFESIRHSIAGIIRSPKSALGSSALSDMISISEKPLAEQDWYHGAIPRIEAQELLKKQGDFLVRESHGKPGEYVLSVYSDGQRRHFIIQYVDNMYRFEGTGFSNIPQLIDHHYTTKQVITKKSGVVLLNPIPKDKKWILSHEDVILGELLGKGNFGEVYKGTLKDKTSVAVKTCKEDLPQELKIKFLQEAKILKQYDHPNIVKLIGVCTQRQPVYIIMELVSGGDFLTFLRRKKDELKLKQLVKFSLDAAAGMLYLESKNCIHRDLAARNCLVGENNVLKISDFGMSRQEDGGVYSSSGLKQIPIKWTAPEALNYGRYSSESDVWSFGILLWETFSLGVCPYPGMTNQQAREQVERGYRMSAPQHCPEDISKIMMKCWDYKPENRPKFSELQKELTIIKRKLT

On to `O=C(c1ccccc1)c1ccc(N2CCOCC2)cc1O`, for which the residual activity was 97% in [1]; 116% in assay [2]; 93% in [3]; 100% in assay [4]; 93% in assay [5]; 83% in assay [6]. Also, the residual activity in assay [7] is 53%; in assay [8], 87%; in [9], 85%; in [10], 75%; in assay [11], 55%; in [12], 95%. Also, the residual activity in assay [13] worked out at 89%; in [14], 88%.
As for `CCN(CC)CCNC(=O)c1c(C)[nH]c(/C=C2\C(=O)Nc3ccc(Cl)cc32)c1C`, the residual activity in assay [1] stood at 14%; in [2], 14%; in assay [3] it was 2%; in assay [15] it was 8%; in assay [16], 2%; in [4], 5%. The residual activity is 0% in assay [5]; 1% in assay [6]; -1% in assay [7]; 0% in assay [8]; 1% in assay [9]; 0% in assay [10]. Further, the residual activity was 0% in assay [11]; 6% in assay [17]; 1% in [18]; 5% in [12]; 0% in assay [13]; 33% in assay [19]. Also, the residual activity in assay [14] came to 17%; in assay [20] it was 57%.
Take `CCCC(=O)Oc1ccc2[nH]c(C(=O)c3cc4ccccc4[nH]3)cc2c1`: the residual activity amounted to 98% in assay [1]; 104% in [2]; 81% in [3]; 97% in assay [15]; 82% in [16]; 83% in assay [4]. Also, the residual activity was 86% in assay [5]; 73% in [6]; 50% in [7]; 73% in [8]; 68% in [9]; 78% in assay [10]. The residual activity in assay [11] came to 83%; in assay [17], 78%; in [18], 89%; in [12], 86%; in [13] it was 70%; in [19], 95%. Also, the residual activity in assay [14] amounted to 78%; in assay [20], 93%.
As for `CN(C)S(=O)(=O)c1ccc2c(c1)/C(=C/c1cc3c([nH]1)CCCC3)C(=O)N2`, the residual activity stood at 68% in assay [1]; 82% in assay [2]; 61% in assay [3]; 21% in assay [15]; 9% in [16]; 67% in [4]. The residual activity in [5] is 56%; in [6], 27%; in assay [7], 41%; in [8], 33%; in assay [9], 46%; in assay [10] it was 4%. Moreover, the residual activity in [11] is 0%; in assay [17], 22%; in assay [18], 24%; in assay [12], 5%; in [13], 5%; in assay [19] it was 84%.
Consider `Nc1n[nH]c2nc3ccccc3nc12`, for which the residual activity in assay [1] was 90%; in [2] it was 95%; in [3], 87%; in assay [15] it was 100%; in assay [16], 87%; in [4], 89%. Moreover, the residual activity in [5] stood at 66%; in [6], 70%; in [7] it was 45%; in [8], 79%; in assay [9], 44%; in assay [10], 74%. Further, the residual activity in assay [11] stood at 66%; in [17] it was 73%; in [18], 73%; in [12], 78%; in [13], 37%; in assay [19] it was 94%. The residual activity in [14] was 85%.
In the case of `COc1cc2c(cc1OC)-c1n[nH]c(Nc3cccc(F)c3)c1C2`, the residual activity was found to be 82% in [1]; 59% in assay [3]; 20% in [15]; 4% in assay [16]; 47% in assay [6]; 5% in assay [7]. The residual activity in assay [10] came out at 1%; in assay [11], 0%; in [17], 16%; in assay [18] it was 0%; in assay [13] it was 44%; in assay [14], 81%.
With `O=c1cc(N2CCNCC2)oc2c(-c3ccccc3)cccc12`, the residual activity in assay [1] came to 95%; in assay [3], 89%; in assay [16], 90%; in [4], 88%; in assay [5] it was 95%; in [6], 78%. The residual activity in [7] amounted to 81%; in assay [8], 96%; in [9], 90%; in assay [10] it was 61%; in assay [11], 78%; in assay [17], 88%. For the same molecule, the residual activity in [18] was found to be 88%; in assay [12], 90%; in assay [13], 83%; in assay [19], 104%; in [14], 84%; in assay [20], 95%.
Regarding `N#Cc1c(NC(=O)c2cccc3ccccc23)sc2c1CCCC2`, the residual activity in assay [1] is 97%; in assay [3], 95%; in [15], 99%; in assay [16] it was 135%; in assay [7], 77%; in assay [8], 92%. Moreover, the residual activity in [9] is 86%; in [10], 69%; in assay [11], 74%; in assay [17], 72%; in assay [18], 87%; in assay [13] it was 90%. Besides, the residual activity stood at 98% in assay [19] and 90% in [14].
With `O=C1C(Cl)=C(N2C(=O)CCC2=O)C(=O)c2ccccc21`, the residual activity in [1] stood at 91%; in assay [2], 83%; in [3], 97%; in assay [15] it was 94%; in assay [16], 96%; in [4] it was 96%. Moreover, the residual activity came to 84% in assay [5]; 90% in assay [6]; 87% in assay [7]; 91% in assay [8]; 80% in [9]; 73% in [10]. Further, the residual activity in assay [11] worked out at 65%; in assay [17], 76%; in assay [18], 75%; in [12] it was 90%; in assay [13], 89%; in assay [19] it was 94%. Further, the residual activity in assay [14] came out at 91%; in assay [20], 99%.
For `COc1ccc2c(c1)c(C1=C(c3c[nH]c4ccccc34)C(=O)NC1=O)cn2CCCN(C)C`, the residual activity was determined as 58% in assay [1]; 96% in [2]; 26% in [3]; 33% in [16]; 2% in assay [4]; 0% in assay [5]. In addition, the residual activity in assay [6] came out at 21%; in assay [7], 0%; in [8], 2%; in [9], 0%; in assay [10], 59%; in assay [11] it was 36%. Moreover, the residual activity in assay [18] was determined as 60%; in [12] it was 75%; in [13] it was 30%; in assay [19] it was 51%.
With `O=S(=O)(NCCNC/C=C/c1ccc(Br)cc1)c1cccc2cnccc12`, the residual activity amounted to 71% in [1]; 75% in [2]; 27% in assay [3]; 59% in assay [16]; 35% in assay [5]; 46% in assay [7]. Also, the residual activity in assay [8] was determined as 81%; in assay [9] it was 26%; in [10] it was 116%; in [17], 75%; in assay [18] it was 55%; in assay [12], 76%. For the same molecule, the residual activity was determined as 42% in assay [13] and 81% in [14].
For `O=C(CCCc1ccc(-c2ccccc2F)cc1)Nc1ccc(O)cc1`, the residual activity is 91% in [1]; 107% in assay [2]; 100% in assay [3]; 93% in assay [15]; 92% in assay [16]; 109% in [4]. Moreover, the residual activity in [5] came out at 100%; in [6], 101%; in [7], 87%; in assay [8], 101%; in assay [9] it was 83%; in assay [10], 97%. For the same molecule, the residual activity was determined as 43% in assay [11]; 82% in assay [17]; 72% in [18]; 96% in assay [12]; 89% in [13]; 91% in [19]. Also, the results for the residual activity in assay [14] and in assay [20] were 90% and 104%, respectively.
As for `CC(C)(C)n1nc(Cc2cccc3ccccc23)c2c(N)ncnc21`, the residual activity came to 39% in [1]; 95% in assay [2]; 27% in assay [3]; 35% in assay [15]; 4% in assay [16]; 62% in [4]. Moreover, the residual activity in [5] came out at 14%; in assay [6], 102%; in assay [7] it was 75%; in assay [8] it was 42%; in assay [9], 5%; in assay [10], 59%. Moreover, the residual activity in assay [11] amounted to 6%; in assay [17] it was 30%; in assay [18], 3%; in [13] it was 44%; in [19], 96%; in assay [20] it was 98%.
